In ChEMBL document CHEMBL3988442, “University of Dundee, Small-Polar-MMV Screening Library” (2021) one finds Percent Effect data, which are given here for 40 molecules.

Molecules are shown by their SMILES.

The first test deals with Sialic acid-binding Ig-like lectin 9 (Homo sapiens) (UniProt Q9Y336). The experiment in a line: Hs-Siglec9 ALPHAscreen SOP 20170721. Further details: scale not given: direction of the effect not stated beside the values. As to conditions: 10 µM.
Sialic acid-binding Ig-like lectin 9 (Homo sapiens), sequence (Q9Y336 whole entry): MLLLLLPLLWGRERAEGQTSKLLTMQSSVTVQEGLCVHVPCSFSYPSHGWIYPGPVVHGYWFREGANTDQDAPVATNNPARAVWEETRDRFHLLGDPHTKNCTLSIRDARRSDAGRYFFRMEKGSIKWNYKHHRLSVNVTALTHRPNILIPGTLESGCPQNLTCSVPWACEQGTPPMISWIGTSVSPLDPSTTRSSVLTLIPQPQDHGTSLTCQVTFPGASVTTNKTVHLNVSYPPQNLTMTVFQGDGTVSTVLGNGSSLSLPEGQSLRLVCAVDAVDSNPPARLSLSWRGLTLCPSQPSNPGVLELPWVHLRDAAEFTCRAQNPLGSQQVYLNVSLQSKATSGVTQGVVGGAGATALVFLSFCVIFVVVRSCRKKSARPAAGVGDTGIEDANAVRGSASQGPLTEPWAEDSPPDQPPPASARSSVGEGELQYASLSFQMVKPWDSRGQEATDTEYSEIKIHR
Turning to `COc1cccc(CN2CCCC(Nc3cccc(F)c3)C2)c1O` (stereo not given), the Percent Effect amounted to 18.7%.

Take `CS(=O)(=O)Cc1ccc(CNC(=O)c2cccnc2O)cc1`: the Percent Effect came out at 5.03%.

Regarding `N#Cc1ccnc(N2CCN(CC(O)c3cccc(F)c3)CC2)c1` (stereo not given), the Percent Effect was -0.828%.

For the molecule `CN1C(=O)C[C@@H]2[C@@H]1CCN2S(=O)(=O)Cc1ccccc1`, the Percent Effect was determined as 13.8%.

With `Cn1ncc2c1C(COCC1CC1)CN(Cc1ccc(F)cc1)C2` (stereo not given), the Percent Effect is -11.9%.

On to `CCC1=N[C@@]2(CC[C@@H]3CN(C(=O)NCC(C)C)C[C@@H]32)C(=O)N1CC(C)C`, for which the Percent Effect came out at 5.84%.

`CC(O)CN1CCN(C(=O)c2cnn(-c3ccccc3F)c2)CC1` (stereo not given): the Percent Effect stood at 24.2%.

For `O=C(CCc1nccs1)N1CCN(c2ccc(Br)cn2)CC1`, the Percent Effect was -8.09%.

Turning to `Cc1cc(CN2CC[C@H]3C(=O)N(c4ccccc4)CCO[C@H]3C2)no1`, the Percent Effect was -6.56%.

Take `Cn1cc(-c2csc(N3CCN(C(=O)OC(C)(C)C)CC3)n2)cn1`: the Percent Effect came out at 7.74%.

Turning to `Cc1noc(C(C)C)c1C(=O)NCc1cccc(N(C)C)c1`, the Percent Effect is -1.43%.

On to `Cc1ccc(N2CCCc3sc(C(=O)NCc4cccnc4)nc32)nn1`, for which the Percent Effect was found to be 3.77%.

Consider `Cc1nc2ccccc2nc1CN1CCCC1Cn1cncn1` (stereo not given), for which the Percent Effect was -7.28%.

Take `CC(C)C(=O)N1CCN(C(=O)CCc2nnc(-c3ccccc3)o2)CC1`: the Percent Effect came out at 0.624%.

With `Cn1cnnc1C1CCCN(C(=O)NCc2ccc3c(c2)OCO3)C1` (stereo not given), the Percent Effect is -7.32%.

As to `CCn1cc(NC(=O)NCC2(N3CCOCC3)CCSC2)cn1` (stereo not given), the Percent Effect stood at 16.6%.

For the molecule `CS(=O)(=O)NC1CCN(C(=O)NCCNc2ccccn2)CC1`, the Percent Effect was -1.36%.

`Cc1cccc(-n2ncc(C(=O)N3CCn4c(C)nnc4C3)c2C)c1`: the Percent Effect is -0.191%.

For `O=C(c1cscn1)N1CCC[C@]2(C[C@H](OCC3CC3)CO2)C1`, the Percent Effect stood at 4.3%.

As for `N#Cc1cccnc1NCc1cccnc1N1CCC(C(N)=O)CC1`, the Percent Effect came out at 8.48%.

Regarding `c1cnc(NCc2noc3c2CN(CCN2CCCC2)CC3)nc1`, the Percent Effect was 10.5%.

`NC(=O)C1CCN(c2nc3nccc(-c4ccccc4)c3c(=O)[nH]2)CC1`: the Percent Effect stood at 3.02%.

With `Cc1cc(NC(=O)NCc2ccccn2)n(C)n1`, the Percent Effect stood at 5.94%.

Regarding `Fc1ccc(CN2CCC(c3nccnc3-n3ccnc3)CC2)cc1`, the Percent Effect is 0.663%.

Consider `O=C(c1ccc(-n2cccn2)nc1)N1CCCN(c2cccnn2)CC1`, for which the Percent Effect was -1.08%.

Consider `CCN(CC)c1ccc(C(=O)NCc2cccnc2-n2cncn2)cn1`, for which the Percent Effect was found to be 48.7%.

With `CCCNC(=O)CCNC(=O)Cc1nc(-c2ccco2)oc1C`, the Percent Effect was found to be 12.8%.

Consider `CN1CCCC(CNC(=O)N2CCN(Cc3ccon3)CC2)C1` (stereo not given), for which the Percent Effect turned out to be 1.23%.

With `Cc1nc(C(C)(C)NC(=O)Nc2ccccc2)no1`, the Percent Effect was -0.244%.

In the case of `CSCc1cccc(S(=O)(=O)NCCCN2CCOCC2)c1`, the Percent Effect is 8.61%.

Consider `CN(Cc1ccsc1)C(=O)Nc1cccnc1N1CCCC1`, for which the Percent Effect was -9.07%.

As for `CC(C)n1c(C2CCCN(Cc3ccnn3C)C2)nc2ccccc21` (stereo not given), the Percent Effect amounted to 4.6%.

Regarding `Cc1cc(CC(=O)N2CCCC2c2nc(C(C)C)no2)on1` (stereo not given), the Percent Effect was found to be 26.8%.

Take `COc1cccc(CNc2nc(O)cc(C3CC(=O)N(C)C3)n2)c1` (stereo not given): the Percent Effect stood at 1.72%.

Take `CC(=O)N1CCn2cc(CNC(=O)c3cccn3C)nc2C1`: the Percent Effect is -3.72%.

Turning to `O=C1CC(c2ccccc2)C2(CCN(CC3CC3)CC2)N1` (stereo not given), the Percent Effect is -1.87%.

For `CNC(=O)CSc1nc2c(cnn2Cc2ccc(F)cc2)c(=O)[nH]1`, the Percent Effect came to 2.62%.

Consider `Cc1nc(C(=O)N2CCC(Nc3cccnn3)CC2)cs1`, for which the Percent Effect is -10.3%.

In the case of `COc1cccc(OCc2cc(C(=O)NC[C@H]3CCCN3)n[nH]2)c1`, the Percent Effect amounted to 30.2%.

As for `Cc1ccc(CN2CCc3ncnc(C4CCOC4)c3CC2)s1` (stereo not given), the Percent Effect was 6.88%.

A further test has as its system Trypanosoma cruzi. The experiment in a line: Trypanosoma cruzi phosphomannomutase and mannose-1-phosphate guanylyltransferase assay. It is filed as functional. Also noted: scale not given: direction of the effect not stated beside the values. The settings on record: 10 µM.
Consider `COc1cccc(CN2CCCC(Nc3cccc(F)c3)C2)c1O` (stereo not given), for which the Percent Effect was found to be 7.33%.

On to `CS(=O)(=O)Cc1ccc(CNC(=O)c2cccnc2O)cc1`, for which the Percent Effect was -5.64%.

On to `N#Cc1ccnc(N2CCN(CC(O)c3cccc(F)c3)CC2)c1` (stereo not given), for which the Percent Effect was -3.42%.

Take `CN1C(=O)C[C@@H]2[C@@H]1CCN2S(=O)(=O)Cc1ccccc1`: the Percent Effect is -0.595%.

`Cn1ncc2c1C(COCC1CC1)CN(Cc1ccc(F)cc1)C2` (stereo not given): the Percent Effect was -1.07%.

`CCC1=N[C@@]2(CC[C@@H]3CN(C(=O)NCC(C)C)C[C@@H]32)C(=O)N1CC(C)C`: the Percent Effect stood at 4.25%.

With `CC(O)CN1CCN(C(=O)c2cnn(-c3ccccc3F)c2)CC1` (stereo not given), the Percent Effect was 5.75%.

Regarding `O=C(CCc1nccs1)N1CCN(c2ccc(Br)cn2)CC1`, the Percent Effect was -1.27%.

In the case of `Cc1cc(CN2CC[C@H]3C(=O)N(c4ccccc4)CCO[C@H]3C2)no1`, the Percent Effect was -4.92%.

For the molecule `Cn1cc(-c2csc(N3CCN(C(=O)OC(C)(C)C)CC3)n2)cn1`, the Percent Effect was 1.85%.

As for `Cc1noc(C(C)C)c1C(=O)NCc1cccc(N(C)C)c1`, the Percent Effect is -6.74%.

For `Cc1ccc(N2CCCc3sc(C(=O)NCc4cccnc4)nc32)nn1`, the Percent Effect was 7.54%.

Regarding `Cc1nc2ccccc2nc1CN1CCCC1Cn1cncn1` (stereo not given), the Percent Effect is 3.23%.

Regarding `CC(C)C(=O)N1CCN(C(=O)CCc2nnc(-c3ccccc3)o2)CC1`, the Percent Effect was -4.06%.

Regarding `Cn1cnnc1C1CCCN(C(=O)NCc2ccc3c(c2)OCO3)C1` (stereo not given), the Percent Effect was determined as 3.43%.

In the case of `CCn1cc(NC(=O)NCC2(N3CCOCC3)CCSC2)cn1` (stereo not given), the Percent Effect is 1.74%.

On to `CS(=O)(=O)NC1CCN(C(=O)NCCNc2ccccn2)CC1`, for which the Percent Effect is -10.7%.

On to `Cc1cccc(-n2ncc(C(=O)N3CCn4c(C)nnc4C3)c2C)c1`, for which the Percent Effect was -4.58%.

Regarding `O=C(c1cscn1)N1CCC[C@]2(C[C@H](OCC3CC3)CO2)C1`, the Percent Effect was 5.91%.

For the molecule `N#Cc1cccnc1NCc1cccnc1N1CCC(C(N)=O)CC1`, the Percent Effect was 0.293%.

Regarding `c1cnc(NCc2noc3c2CN(CCN2CCCC2)CC3)nc1`, the Percent Effect turned out to be 3.48%.

As to `NC(=O)C1CCN(c2nc3nccc(-c4ccccc4)c3c(=O)[nH]2)CC1`, the Percent Effect was 6.75%.

On to `Cc1cc(NC(=O)NCc2ccccn2)n(C)n1`, for which the Percent Effect was found to be 0.103%.

`Fc1ccc(CN2CCC(c3nccnc3-n3ccnc3)CC2)cc1`: the Percent Effect came out at 3.75%.

As to `O=C(c1ccc(-n2cccn2)nc1)N1CCCN(c2cccnn2)CC1`, the Percent Effect was -6.76%.

Consider `CCN(CC)c1ccc(C(=O)NCc2cccnc2-n2cncn2)cn1`, for which the Percent Effect came out at 1.86%.

Regarding `CCCNC(=O)CCNC(=O)Cc1nc(-c2ccco2)oc1C`, the Percent Effect is -5.16%.

With `CN1CCCC(CNC(=O)N2CCN(Cc3ccon3)CC2)C1` (stereo not given), the Percent Effect turned out to be 3.02%.

On to `Cc1nc(C(C)(C)NC(=O)Nc2ccccc2)no1`, for which the Percent Effect is -3.53%.

Consider `CSCc1cccc(S(=O)(=O)NCCCN2CCOCC2)c1`, for which the Percent Effect is 3.64%.

Take `CN(Cc1ccsc1)C(=O)Nc1cccnc1N1CCCC1`: the Percent Effect was -7.38%.

As to `CC(C)n1c(C2CCCN(Cc3ccnn3C)C2)nc2ccccc21` (stereo not given), the Percent Effect was 6.5%.

Turning to `Cc1cc(CC(=O)N2CCCC2c2nc(C(C)C)no2)on1` (stereo not given), the Percent Effect turned out to be 8.84%.

Turning to `COc1cccc(CNc2nc(O)cc(C3CC(=O)N(C)C3)n2)c1` (stereo not given), the Percent Effect was -4.35%.

Regarding `CC(=O)N1CCn2cc(CNC(=O)c3cccn3C)nc2C1`, the Percent Effect was -5.32%.

Consider `O=C1CC(c2ccccc2)C2(CCN(CC3CC3)CC2)N1` (stereo not given), for which the Percent Effect worked out at 5.02%.

On to `CNC(=O)CSc1nc2c(cnn2Cc2ccc(F)cc2)c(=O)[nH]1`, for which the Percent Effect was -3.33%.

As to `Cc1nc(C(=O)N2CCC(Nc3cccnn3)CC2)cs1`, the Percent Effect was found to be 9.11%.

Take `COc1cccc(OCc2cc(C(=O)NC[C@H]3CCCN3)n[nH]2)c1`: the Percent Effect was 3.4%.

Consider `Cc1ccc(CN2CCc3ncnc(C4CCOC4)c3CC2)s1` (stereo not given), for which the Percent Effect is -2.51%.
